Results filed as inconclusive are left out. Activity calls are given as the source filed them. The calls were made as follows, unless noted: active = hit-call score of the fitted dose curve at least 0.9, where 1 is the maximum; inactive = score below 0.9.

From PubChem BioAssay (EPA / NIEHS) come the findings set out here.

In experiment [1] the target is Myc proto-oncogene protein (Homo sapiens) (UniProt P01106). Put plainly: ATG_Myc_CIS: Attagene CIS-FACTORIAL HepG2 Assay for human Myelocytomatosis (Myc) Proto-Oncogene Transcription Factor (AID 2282990). The following applies: HepG2, Attagene cis-reporter transcription factor activity; actives raise or lower the signal. A digest of the protocol: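 Read-out: fluorescent reporter mRNA fragments resolved by capillary electrophoresis after RT-PCR. Human HepG2 liver cells carried transfected cis-element reporter units and were dosed for 24 h. Gain or loss of signal fitted relative to DMSO baseline.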
Chain of Myc proto-oncogene protein (Homo sapiens) (P01106 whole entry, looked up, the tested form may be a part): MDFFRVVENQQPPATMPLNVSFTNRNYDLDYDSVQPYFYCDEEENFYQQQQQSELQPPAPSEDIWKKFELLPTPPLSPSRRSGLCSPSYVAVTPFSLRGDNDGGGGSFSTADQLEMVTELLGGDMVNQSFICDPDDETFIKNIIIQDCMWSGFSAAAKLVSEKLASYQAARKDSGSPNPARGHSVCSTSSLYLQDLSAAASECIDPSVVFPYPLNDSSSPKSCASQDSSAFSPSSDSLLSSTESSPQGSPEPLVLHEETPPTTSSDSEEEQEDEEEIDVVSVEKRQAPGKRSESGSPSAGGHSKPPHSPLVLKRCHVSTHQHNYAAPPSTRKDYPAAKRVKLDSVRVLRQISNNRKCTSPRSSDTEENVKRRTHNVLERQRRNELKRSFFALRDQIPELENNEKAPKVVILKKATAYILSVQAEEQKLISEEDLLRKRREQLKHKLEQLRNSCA

A short description of experiment [2]: ATG_NF_kB_CIS: Attagene CIS-FACTORIAL HepG2 Assay for human Nuclear Factor Kappa B (NF-kB) (AID 2282991). The following applies: HepG2 Attagene cis-factorial NF-kB reporter mRNA; actives raise or lower the signal. Put shortly: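 Read-out: reporter transcript levels quantified by RT-PCR plus capillary electrophoresis of 6-FAM-labelled, HpaI-cut fragments. Transfected HepG2 cells, 24 h compound exposure, endogenous NF-kB-driven cis element; gain or loss scored versus DMSO.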

Experiment [3] can be described thus: ATG_NRF2_ARE_CIS: Attagene CIS-FACTORIAL HepG2 Assay for human Nuclear Factor Erythroid 2 Related Factor 2 (NFR2) response to Antioxidant Response Elements (ARE) (AID 2282992). The following applies: HepG2 Attagene ARE/NRF2 reporter, transcription factor activity; actives raise or lower the signal. Put shortly: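 Endogenous transcription factor activity in human liver HepG2 cells is tracked via a cis-element-driven reporter within a multiplexed set. mRNA induction is read by RT-PCR and capillary electrophoresis after 24 h, with DMSO as baseline.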

The nature of experiment [4]: ATG_Oct_MLP_CIS: Attagene CIS-FACTORIAL HepG2 Assay for human Octamer-Binding Transcription Factor (Oct) (AID 2282993). The following applies: HepG2 Attagene cis-factorial Oct reporter, mRNA; actives raise or lower the signal. Put shortly:
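Cells of the HepG2 line express promoter-controlled reporter sequences whose mRNA levels, after 24 h treatment, are measured by RT-PCR and capillary electrophoresis. Increases and decreases are scored relative to DMSO.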

A short description of experiment [5]: BSK_3C_TissueFactor: BioMAP Diversity Plus: 3C Assay for Tissue Factor Biomarker Activity (AID 2282997). Particulars: BioMAP 3C HUVEC, tissue factor biomarker readout; actives raise or lower the signal. Put shortly: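 Tissue factor on primary human umbilical vein endothelium was read by ELISA 24 h after dosing, gain or loss relative to DMSO. Cytotoxicity ran alongside via SRB (0.1%, TCA-fixed, 560 nm).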

The nature of experiment [6]: BSK_3C_uPAR: BioMAP Diversity Plus: 3C Assay for Urokinase-type plasminogen activator receptor (uPAR) Biomarker Activity (AID 2282998). Particulars: BioMAP 3C HUVEC, uPAR biomarker ELISA; actives raise or lower the signal. Put shortly:
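Endothelial primary cells of human umbilical vein origin received test chemical; 24 h later uPAR was assayed by ELISA. Fitting was bidirectional, DMSO as negative control.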
On the technique in general: In an ELISA, binding on a coated surface is turned into a signal by an enzyme label.

The nature of experiment [7]: BSK_3C_VCAM1: BioMAP Diversity Plus: 3C Assay for Vascular cell adhesion molecule 1 (VCAM1) Biomarker Activity (AID 2282999). The following applies: BioMAP 3C HUVEC, VCAM1 ELISA, cytokine-stimulated; actives raise or lower the signal. Put shortly: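 HUVEC primary cells, 24 h compound exposure; VCAM-1 by ELISA; gain/loss of signal fitted bidirectionally vs DMSO baseline.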

Experiment [8] in a line: BSK_4H_Eotaxin3: BioMAP Diversity Plus: 4H Assay for Eotaxin 3 Biomarker Activity (AID 2283000).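 As to outcome: CCL26 protein level quantified by ELISA in parallel with SRB cytotoxicity check.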 The following applies: primary human endothelial cells (HUVEC); actives raise or lower the signal. Put shortly:
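Human umbilical vein endothelial cells (BSK_4H system) dosed with test chemical; Eotaxin-3 (CCL26) measured by ELISA 24 h after dosing. Bidirectional curve fitting relative to DMSO negative control as baseline.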

Read-out in experiment [9]: Intercellular Adhesion Molecule 1 (ICAM1), ICAM1 (gene 3383)
Put plainly: BSK_3C_ICAM1: BioMAP Diversity Plus: 3C Assay for Intercellular Adhesion Molecule 1 (ICAM1) Biomarker Activity (AID 2283003). The following applies: primary human endothelial cells (HUVEC); actives raise or lower the signal. A digest of the protocol: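 Using DMSO as baseline, bidirectional curve fitting was applied to ICAM-1 ELISA signals from HUVEC in the 3C system, measured 24 h after compound addition.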

A short description of experiment [10]: BSK_3C_Proliferation: Cell Proliferation Assessment in the BioMAP Diversity Plus: 3C Assay (AID 2283006).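 As to AC50: potency may reflect either rise or fall in cell number versus DMSO.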 Particulars: primary human endothelial cells (HUVEC). A digest of the protocol:
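Measured here: sulforhodamine B (0.1%) staining of TCA-fixed sub-confluent umbilical vein endothelial cultures 48 h post-dosing, absorbance 560 nm. DMSO served as negative control and baseline; both signal gain and loss were modelled.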

For experiment [11], the target named is Peroxisome proliferator-activated receptor gamma (Homo sapiens) (UniProt P37231). Put plainly: ATG_PPARg_TRANS: Attagene TRANS-FACTORIAL HepG2 Assay for human Peroxisome Proliferator-activated Receptor-gamma (PPARg) (AID 2283007; active = hit-call score of the fitted dose curve at least 0.9, where 1 is the maximum). A digest of the protocol:
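Read-out: reporter mRNA induction, detected by fluorescence after RT-PCR and capillary electrophoresis. Transiently transfected human HepG2 liver cells carrying a chimeric NR-Gal4 construct were dosed for 24 h; activity was fitted upward relative to DMSO.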

For experiment [12], the target named is Nuclear receptor subfamily 1 group I member 2 (Homo sapiens) (UniProt O75469). The experiment can be described thus: ATG_PXR_TRANS: Attagene TRANS-FACTORIAL HepG2 Assay for human Pregnane X Receptor (PXR) (AID 2283008; active = hit-call score of the fitted dose curve at least 0.9, where 1 is the maximum). A digest of the protocol:
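HepG2 transfected (FuGene 6) with GAL4-UAS reporter units + PXR-Gal4 chimera; dosed 24 h. Total RNA → oligo(dT) RT → PCR → 6-FAM primer extension → HpaI cut → CE. Gain-of-signal vs DMSO.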

Experiment [13] has as its target human RAR-related Orphan Receptor gamma (RORg), RORC (gene 6097) (UniProt P51449). Put plainly: ATG_RORg_TRANS: Attagene TRANS-FACTORIAL HepG2 Assay for human RAR-related Orphan Receptor gamma (RORg) (AID 2283011; active = hit-call score of the fitted dose curve at least 0.9, where 1 is the maximum). Put shortly:
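Reporter transcripts from a transfected RORg-GAL4 chimera in HepG2 cells were quantified 24 h after dosing by RT-PCR, 6-FAM labelling, HpaI digestion and capillary electrophoresis; increases over DMSO baseline were fitted.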

Experiment [14] has as its target human RAR-related Orphan Receptor beta (RORb), RORB (gene 6096) (UniProt Q92753). The experiment can be described thus: ATG_RORb_TRANS: Attagene TRANS-FACTORIAL HepG2 Assay for human RAR-related Orphan Receptor beta (RORb) (AID 2283010; active = hit-call score of the fitted dose curve at least 0.9, where 1 is the maximum). Put shortly:
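Multiplexed transcription-factor reporter assay: HepG2 cells transiently carrying NR-Gal4/GAL4-UAS constructs, 24 h treatment, mRNA quantified by RT-PCR plus capillary electrophoresis fluorescence; activity scored as induction over DMSO.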

For experiment [15], the target named is Retinoic acid receptor alpha (Homo sapiens) (UniProt P10276). Put plainly: ATG_RARa_TRANS: Attagene TRANS-FACTORIAL HepG2 Assay for human Retinoic Acid Receptor alpha (RARa) (AID 2283005; active = hit-call score of the fitted dose curve at least 0.9, where 1 is the maximum). Put shortly: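 HepG2 transiently transfected with multiplex GAL4-UAS reporter units including a human RARa–GAL4 chimera; 24 h compound exposure. Reporter mRNA quantified by RT-PCR, 6-FAM labeling and capillary electrophoresis; gain of signal versus DMSO.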
Chain of Retinoic acid receptor alpha (Homo sapiens) (P10276 whole entry, looked up, the tested form may be a part): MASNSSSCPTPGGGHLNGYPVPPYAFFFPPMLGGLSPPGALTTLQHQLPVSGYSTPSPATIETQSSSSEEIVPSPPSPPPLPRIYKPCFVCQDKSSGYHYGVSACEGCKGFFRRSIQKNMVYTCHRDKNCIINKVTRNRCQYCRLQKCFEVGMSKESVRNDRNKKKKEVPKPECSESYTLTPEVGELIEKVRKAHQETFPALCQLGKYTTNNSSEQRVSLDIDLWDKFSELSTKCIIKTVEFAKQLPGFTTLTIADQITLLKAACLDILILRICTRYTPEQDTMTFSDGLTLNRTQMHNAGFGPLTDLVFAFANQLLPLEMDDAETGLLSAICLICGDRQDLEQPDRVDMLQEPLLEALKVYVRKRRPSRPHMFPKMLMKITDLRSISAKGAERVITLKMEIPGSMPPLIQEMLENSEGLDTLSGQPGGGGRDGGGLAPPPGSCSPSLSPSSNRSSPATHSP

In experiment [16] the target is human Peroxisome Proliferator-activated Receptor alpha (PPARa), PPARA (gene 5465) (UniProt Q07869). The experiment can be described thus: ATG_PPARa_TRANS: Attagene TRANS-FACTORIAL HepG2 Assay for human Peroxisome Proliferator-activated Receptor alpha (PPARa) (AID 2283001; active = hit-call score of the fitted dose curve at least 0.9, where 1 is the maximum). Put shortly:
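Transient HepG2 transfection, GAL4-UAS reporters, NR-Gal4 chimeras; 24 h compound exposure. Readout: reporter transcripts by RT-PCR, 6-FAM primer extension, HpaI digest, capillary electrophoresis. Positive direction vs DMSO baseline.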

The target of experiment [17] is human Retinoic Acid Receptor beta (RARb), RARB (gene 5915) (UniProt P10826). The experiment can be described thus: ATG_RARb_TRANS: Attagene TRANS-FACTORIAL HepG2 Assay for human Retinoic Acid Receptor beta (AID 2283004; active = hit-call score of the fitted dose curve at least 0.9, where 1 is the maximum). Put shortly: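 Induction of reporter mRNA from a chimeric RARb-Gal4 construct was measured by RT-PCR, FAM labelling, HpaI digestion and capillary electrophoresis. Measurements followed 24 h compound treatment of transiently transfected human HepG2 liver cells, with DMSO as baseline.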
Chain of human Retinoic Acid Receptor beta (RARb), RARB (gene 5915) (P10826 whole entry, looked up, the tested form may be a part): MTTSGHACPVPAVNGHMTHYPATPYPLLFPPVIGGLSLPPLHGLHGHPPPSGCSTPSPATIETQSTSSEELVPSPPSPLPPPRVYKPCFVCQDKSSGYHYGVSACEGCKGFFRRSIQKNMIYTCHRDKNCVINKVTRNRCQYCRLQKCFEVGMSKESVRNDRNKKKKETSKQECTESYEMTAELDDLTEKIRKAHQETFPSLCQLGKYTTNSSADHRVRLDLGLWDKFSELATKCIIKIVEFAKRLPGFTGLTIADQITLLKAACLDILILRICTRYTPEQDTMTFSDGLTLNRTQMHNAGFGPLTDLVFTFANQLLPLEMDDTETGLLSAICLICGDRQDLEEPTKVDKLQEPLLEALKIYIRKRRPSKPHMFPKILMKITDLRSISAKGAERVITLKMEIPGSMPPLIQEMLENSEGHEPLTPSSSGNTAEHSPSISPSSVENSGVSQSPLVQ

Chain of Nuclear receptor subfamily 1 group I member 2 (Homo sapiens) (O75469 whole entry, looked up, the tested form may be a part): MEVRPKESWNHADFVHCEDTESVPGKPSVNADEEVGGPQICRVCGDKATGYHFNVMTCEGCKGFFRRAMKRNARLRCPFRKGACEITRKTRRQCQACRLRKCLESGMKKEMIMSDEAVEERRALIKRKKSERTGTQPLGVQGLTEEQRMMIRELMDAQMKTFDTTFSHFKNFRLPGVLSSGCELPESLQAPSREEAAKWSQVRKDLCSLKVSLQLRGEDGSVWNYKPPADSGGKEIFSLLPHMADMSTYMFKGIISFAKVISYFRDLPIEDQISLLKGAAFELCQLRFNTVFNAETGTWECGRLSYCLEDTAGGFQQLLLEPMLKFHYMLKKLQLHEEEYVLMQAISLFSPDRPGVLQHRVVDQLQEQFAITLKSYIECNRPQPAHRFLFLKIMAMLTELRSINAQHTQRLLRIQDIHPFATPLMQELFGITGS
Chain of human RAR-related Orphan Receptor gamma (RORg), RORC (gene 6097) (P51449 whole entry, looked up, the tested form may be a part): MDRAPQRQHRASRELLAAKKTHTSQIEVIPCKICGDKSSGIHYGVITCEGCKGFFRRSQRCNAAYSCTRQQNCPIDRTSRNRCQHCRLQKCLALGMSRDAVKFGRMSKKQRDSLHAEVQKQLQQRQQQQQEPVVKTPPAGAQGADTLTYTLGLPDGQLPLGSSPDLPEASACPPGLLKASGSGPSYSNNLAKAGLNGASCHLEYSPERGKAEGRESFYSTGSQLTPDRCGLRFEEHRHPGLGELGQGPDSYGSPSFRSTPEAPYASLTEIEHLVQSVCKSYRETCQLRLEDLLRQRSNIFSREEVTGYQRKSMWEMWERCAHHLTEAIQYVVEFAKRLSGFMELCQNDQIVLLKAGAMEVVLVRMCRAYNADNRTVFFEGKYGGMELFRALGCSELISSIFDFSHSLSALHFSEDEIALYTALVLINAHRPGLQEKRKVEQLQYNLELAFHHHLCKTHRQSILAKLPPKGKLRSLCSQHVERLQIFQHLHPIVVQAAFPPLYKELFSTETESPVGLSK
Chain of human Peroxisome Proliferator-activated Receptor alpha (PPARa), PPARA (gene 5465) (Q07869 whole entry, looked up, the tested form may be a part): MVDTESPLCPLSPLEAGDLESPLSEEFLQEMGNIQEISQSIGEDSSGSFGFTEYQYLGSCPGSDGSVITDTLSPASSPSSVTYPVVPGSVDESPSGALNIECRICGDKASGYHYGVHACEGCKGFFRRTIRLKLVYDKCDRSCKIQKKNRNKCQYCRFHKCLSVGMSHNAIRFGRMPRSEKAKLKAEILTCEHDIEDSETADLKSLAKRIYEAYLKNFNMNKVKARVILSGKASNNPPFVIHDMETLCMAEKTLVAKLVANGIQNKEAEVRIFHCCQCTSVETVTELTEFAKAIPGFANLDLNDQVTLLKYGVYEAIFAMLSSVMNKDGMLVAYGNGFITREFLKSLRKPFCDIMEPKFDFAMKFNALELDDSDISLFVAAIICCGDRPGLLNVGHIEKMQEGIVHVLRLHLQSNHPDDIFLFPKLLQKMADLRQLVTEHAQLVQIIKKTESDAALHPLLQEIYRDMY
Chain of human RAR-related Orphan Receptor beta (RORb), RORB (gene 6096) (Q92753 whole entry, looked up, the tested form may be a part): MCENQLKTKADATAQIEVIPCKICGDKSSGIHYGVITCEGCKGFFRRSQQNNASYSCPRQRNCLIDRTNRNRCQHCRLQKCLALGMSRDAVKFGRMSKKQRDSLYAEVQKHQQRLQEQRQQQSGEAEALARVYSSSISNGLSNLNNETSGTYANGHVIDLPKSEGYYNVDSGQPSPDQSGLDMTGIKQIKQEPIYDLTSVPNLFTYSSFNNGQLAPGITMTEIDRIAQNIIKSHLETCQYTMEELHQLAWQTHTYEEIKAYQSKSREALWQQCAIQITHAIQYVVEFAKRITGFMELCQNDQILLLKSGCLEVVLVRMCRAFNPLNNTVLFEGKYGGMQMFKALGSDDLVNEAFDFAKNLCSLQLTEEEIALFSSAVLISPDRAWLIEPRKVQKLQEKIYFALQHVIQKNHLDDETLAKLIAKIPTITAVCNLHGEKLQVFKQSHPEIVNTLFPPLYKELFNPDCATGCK
Chain of Peroxisome proliferator-activated receptor gamma (Homo sapiens) (P37231 whole entry, looked up, the tested form may be a part): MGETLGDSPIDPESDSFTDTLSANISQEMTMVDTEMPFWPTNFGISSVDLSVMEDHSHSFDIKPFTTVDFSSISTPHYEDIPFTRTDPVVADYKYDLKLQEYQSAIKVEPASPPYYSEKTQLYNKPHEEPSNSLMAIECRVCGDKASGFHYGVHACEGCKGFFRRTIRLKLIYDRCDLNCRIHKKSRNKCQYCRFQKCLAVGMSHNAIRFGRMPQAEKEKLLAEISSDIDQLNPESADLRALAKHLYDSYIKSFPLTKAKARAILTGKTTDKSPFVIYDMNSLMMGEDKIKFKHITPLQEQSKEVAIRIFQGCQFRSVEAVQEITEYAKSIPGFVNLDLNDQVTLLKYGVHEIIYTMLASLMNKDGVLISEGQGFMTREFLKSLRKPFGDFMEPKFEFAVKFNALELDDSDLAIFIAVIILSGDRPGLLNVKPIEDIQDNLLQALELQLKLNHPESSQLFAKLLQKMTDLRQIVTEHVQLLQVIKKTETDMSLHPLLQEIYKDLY

One may read the AC50 as the midpoint of the concentration-response curve, whichever way the signal moves. Turning to `CCC(C)N(C)C(=O)c1cc2ccccc2c(-c2ccccc2Cl)n1` (centres undefined), the compound was called inactive in experiment [1], in [2], in experiment [5], in experiment [6], in experiment [7] and in experiment [8]. In addition, the result in experiment [9], in experiment [11], in experiment [12] and in [13] was inactive. Further, the AC50 in [3] was 16.8 µM (active); in experiment [4], 37 µM (active); in experiment [10], 8.77 µM (active).
For the compound `Cc1cc(SC2=C(O)C[C@@](CCc3ccc(N)cc3)(C(C)C)OC2=O)c(C(C)(C)C)cc1CO`, the result in experiment [1], in experiment [2], in experiment [4], in experiment [5], in [6] and in experiment [7] was inactive. Besides, the outcome in experiment [8], in [9], in experiment [10], in experiment [14] and in experiment [13] was inactive. Moreover, the AC50 was 4.49 µM (active) in experiment [3] and 1.65 µM (active) in experiment [12].
`Cc1cc(Cc2ccc(N)c(C)c2)ccc1N`: the compound was classed as inactive in experiment [1], in [2], in experiment [3], in [4], in experiment [5] and in experiment [6]. Also, the result in experiment [7], in experiment [8], in experiment [9], in [15], in [10] and in [12] was inactive. The result in experiment [13] was inactive.
In the case of `CC(=O)OCC(COC(C)=O)OC(C)=O`, the outcome in experiment [1], in experiment [2], in [3], in experiment [4], in experiment [5] and in experiment [6] was inactive. In addition, the outcome in experiment [7], in experiment [8], in experiment [9] and in [10] was inactive.
Consider `c1ccc2occc2c1`, for which the outcome in [1], in experiment [2], in experiment [3], in experiment [4], in [5] and in [6] was inactive. For the same compound, the outcome in [7], in experiment [8], in experiment [16], in [9], in experiment [10] and in [13] was inactive.
For `CC(C)c1cccc(C(C)C)c1`, the outcome in experiment [1], in [2], in experiment [3], in experiment [4], in [5] and in experiment [6] was inactive. Besides, the result in [7], in [8], in experiment [9], in experiment [17], in [10] and in experiment [12] was inactive.
With `CN(C)CCCN1c2ccccc2Sc2ccc(Cl)cc21`, the call in experiment [1], in [2], in experiment [16] and in experiment [12] was inactive. The AC50 in [3] is 11.1 µM (active); in experiment [4], 11.1 µM (active); in [5], 5.43 µM (active); in experiment [6] it was 25.1 µM (active); in [7], 36.8 µM (active); in experiment [8] it was 35.9 µM (active). Moreover, the AC50 in [10] is 25 µM (active).
